Among the data in PubChem BioAssay (NCATS) are efficacy values, retold here.

Measured potencies and affinities stand elsewhere. Activity calls are given as the source filed them. How the calls were made is not given here.
Further: 0% is about no effect.

The conditions of the test: Ebola virus entry assay, green fluorescence channel.
As to `CCOc1ccc2nc3cc(N)ccc3c(N)c2c1`, the efficacy was 18.4% (inactive).
To `CC1CN(c2cc3c(cc2F)c(=O)c(C(=O)O)cn3-c2ccc(F)cc2F)CCN1` (configuration not stated) belongs 9.66% (inactive).
As to `CCCCC(CC)COC(=O)c1ccccc1O` (configuration not stated), the efficacy is -34.1% (inactive).
Turning to `CSCC[C@H](NC(=O)[C@H](Cc1c[nH]c2ccccc12)NC(=O)CCNC(=O)OC(C)(C)C)C(=O)N[C@@H](CC(=O)O)C(=O)N[C@@H](Cc1ccccc1)C(N)=O`, the efficacy was 9.45% (inactive).
For `CCCNC(C)C(=O)Nc1c(C)csc1C(=O)OC` (configuration not stated), the efficacy was 13% (inactive).
Consider `Cc1c(C(=O)NCCO)[n+](=O)c2ccccc2n1[O-]`, for which the efficacy was -17% (inactive).
Regarding `Cc1ccccc1N1CCN(CCc2nnc3n2CCCC3)CC1`, the efficacy is -13.1% (inactive).
For the compound `CC(N)CCCC(C)(C)O` (configuration not stated), the efficacy was -22.7% (inactive).
For `Cc1cc(=O)c2c(O)c3c(O)cc(=O)c4c3c3c(cc(O)c1c23)C(C)(C)C=4O`, the efficacy was -11.2% (inactive).
`Oc1cccc(O)c1`: the efficacy was -18.5% (inactive).
With `O=C(CN1CCNCC1)NC1CCCCC1`, the efficacy was 48.3% (inactive).
As for `CC1(C)OC(=O)NC1=O`, the efficacy is 15.4% (inactive).
In the case of `COc1cnc(NS(=O)(=O)c2ccc(N)cc2)nc1`, the efficacy was -24.4% (inactive).
Take `O=C(O)Cc1sc(-c2ccccc2)nc1-c1ccc(Cl)cc1`: the efficacy was -17.4% (inactive).
Regarding `COc1ccc(/C=N/NC(=O)c2ccncc2)cc1OC`, the efficacy was 14.8% (inactive).
Consider `CN1CC[C@]23c4c5ccc(O)c4O[C@H]2[C@@H](O)C=C[C@H]3[C@H]1C5`, for which the efficacy is 19.5% (inactive).
On to `Cc1c(C(=O)O)c(O)cc2c1C(=O)c1c(O)c([C@@H]3O[C@H](CO)[C@@H](O)[C@H](O)[C@H]3O)c(O)c(O)c1C2=O`, for which the efficacy was -19.5% (inactive).
